# Calls of active or inactive are those of the source. Unless noted, the rule behind the calls is not given here.
# How the values were obtained:
# [1] = A549 cell viability effects, profiling panel, calcein-AM fluorescence, 48 h, basal (AID 1162); conditions: higher = more signal; note: test concentration not given here
# [2] = adipocyte viability effects, profiling panel, cell-based, 3T3-L1 adipocytes, calcein-AM fluorescence, 48 h, basal (AID 1163); conditions: 3T3-L1 adipocytes viability, higher = more signal; note: test concentration not given here
# [3] = HepG2 cell viability effects, profiling panel, calcein-AM fluorescence, 48 h, basal (AID 1164); conditions: higher = more signal; note: test concentration not given here
# [4] = MM1S cell viability effects, profiling panel, calcein-AM fluorescence, 48 h, basal (AID 1165); conditions: higher = more signal;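 note: viability of MM1S multiple myeloma cells under basal unstimulated conditions; test concentration not given here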
# [5] = basal RPMI8226 viability, no added stimulus, profiling panel, cell-based, calcein-AM fluorescence, 48 h, PK04 Diversity Set (AID 1166); conditions: RPMI8226 myeloma viability, higher = more signal;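 note: cells grown under basal conditions without added stimulus; test concentration not given here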
# [6] = basal HepG2 mitochondrial membrane potential changes, profiling panel, cell-based, JC-1 fluorescence, 24 h, 100 nL compound (AID 1167); conditions: higher = more signal; note: test concentration not given here
# [7] = basal 3T3-L1 adipocyte mitochondrial potential changes, profiling panel, cell-based, JC-1 fluorescence, 3T3-L1 adipocytes, 24 h, 100 nL compound (AID 1168); conditions: JC-1 mitochondrial fluorescence, higher = more signal, called active from +8 up or from −8 down; note: test concentration not given here
# [8] = basal RPMI8226 mitochondrial membrane potential changes, profiling panel, cell-based, JC-1 fluorescence, 24 h, 100 nL compound (AID 1169); conditions: RPMI8226 myeloma, JC-1 mitochondrial potential fluorescence, higher = more signal; note: test concentration not given here
# [9] = basal MM1S mitochondrial membrane potential changes, profiling panel, cell-based, JC-1 fluorescence, 24 h, 100 nL compound (AID 1170); conditions: higher = more signal; note: test concentration not given here
# [10] = A549 lung cancer cell viability effects, profiling panel, resazurin fluorescence, 24 h, PK04 Diversity Set (AID 1171); conditions: higher = more signal, called active from +8 up or from −8 down; note: test concentration not given here
# [11] = HepG2 liver cancer cell viability effects, profiling panel, resazurin fluorescence, 24 h, PK04 Diversity Set (AID 1172); conditions: higher = more signal; note: test concentration not given here
# [12] = basal S. cerevisiae growth modulation, no modifier, primary screen, OD600, strain BY4716, 24 h, basal condition (AID 1173); conditions: OD600, 24 h, higher = more signal, called active from +8 up or from −8 down
# [13] = MM1S myeloma cell viability, profiling panel, resazurin fluorescence, basal, 24 h, PK04 Diversity Set (AID 1174); conditions: higher = more signal, called active from +8 up or from −8 down;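 note: MM1S multiple myeloma cell line; test concentration not given here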
# [14] = biological target: Dihydroorotate dehydrogenase (quinone), mitochondrial (Plasmodium falciparum (isolate 3D7)) (UniProt Q08210); test: PfDHODH enzyme inhibitors, primary screen, biochemical, C-terminal His tag, absorbance 600 nm (AID 1175); conditions: DCIP absorbance 600 nm, higher = more signal, called active from +8 up or from −8 down;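 note: recombinant parasite enzyme with a five histidine tag at its C terminus; test concentration not given here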
# Chain of Dihydroorotate dehydrogenase (quinone), mitochondrial (Plasmodium falciparum (isolate 3D7)) (Q08210 whole entry, looked up): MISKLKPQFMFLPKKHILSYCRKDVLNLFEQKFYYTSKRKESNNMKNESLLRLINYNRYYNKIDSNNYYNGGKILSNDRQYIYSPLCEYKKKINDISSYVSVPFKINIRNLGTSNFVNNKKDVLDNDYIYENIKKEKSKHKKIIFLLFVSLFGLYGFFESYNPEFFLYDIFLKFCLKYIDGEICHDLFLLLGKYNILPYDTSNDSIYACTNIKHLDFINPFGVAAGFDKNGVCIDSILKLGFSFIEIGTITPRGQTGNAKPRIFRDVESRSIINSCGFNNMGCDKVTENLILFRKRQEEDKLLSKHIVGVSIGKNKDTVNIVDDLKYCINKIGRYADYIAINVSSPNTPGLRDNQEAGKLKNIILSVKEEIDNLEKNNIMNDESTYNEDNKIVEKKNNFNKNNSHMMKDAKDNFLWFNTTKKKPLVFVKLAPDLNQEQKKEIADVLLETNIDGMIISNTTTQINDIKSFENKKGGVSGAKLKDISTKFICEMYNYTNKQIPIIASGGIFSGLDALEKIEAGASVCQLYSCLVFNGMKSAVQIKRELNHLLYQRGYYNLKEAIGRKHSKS
# [15] = P. aeruginosa biofilm formation inhibitors, primary screen, strain PAO1, LB-PBS medium, absorbance 600 nm (AID 1176); note: test concentration not given here; conditions: P. aeruginosa PAO1 growth/biofilm, A600, 12 h; higher = more signal
# [16] = S. cerevisiae RM11-1a growth modifiers, primary screen, strain RM11-1a, OD600, basal, 24 h (AID 1177); conditions: OD600, 24 h, higher = more signal, called active from +8 up or from −8 down;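 note: cultures grown under basal conditions with no added stressor; test concentration not given here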
# [17] = E. coli acrAB mutant growth effects, primary screen, E. coli filamentation inducers, strain DRC39, OD650, 24 h (AID 1178); conditions: higher = more signal, called active from +8 up or from −8 down;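 note: growth measured as culture turbidity by optical density at 650 nm; test concentration not given here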
# [18] = E. coli acrAB mutant growth effects, primary screen, E. coli filamentation inducers, strain DRC39, OD650, 48 h (AID 1179);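 note: screen aims at cell division blockers that make cells filament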; conditions: E. coli DRC39 delta-acrAB growth, higher = more signal, called active from +8 up or from −8 down
# [19] = RPMI8226 myeloma cell viability, profiling panel, resazurin fluorescence, basal, 24 h, PK04 Diversity Set (AID 1180); conditions: higher = more signal;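 note: RPMI8826 multiple myeloma cell line at 5000 cells per well; test concentration not given here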
# [20] = biological target: E3 ubiquitin-protein ligase XIAP (Homo sapiens) (UniProt P98170); test: XIAP binders, primary screen, biophysical, small-molecule microarray, fluorescence 635 nm (AID 1181); conditions: small-molecule microarray binding, higher = more signal;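 note: score merges 667 nm emission and signal to noise over triplicate slides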
# Chain of E3 ubiquitin-protein ligase XIAP (Homo sapiens) (P98170 whole entry, looked up): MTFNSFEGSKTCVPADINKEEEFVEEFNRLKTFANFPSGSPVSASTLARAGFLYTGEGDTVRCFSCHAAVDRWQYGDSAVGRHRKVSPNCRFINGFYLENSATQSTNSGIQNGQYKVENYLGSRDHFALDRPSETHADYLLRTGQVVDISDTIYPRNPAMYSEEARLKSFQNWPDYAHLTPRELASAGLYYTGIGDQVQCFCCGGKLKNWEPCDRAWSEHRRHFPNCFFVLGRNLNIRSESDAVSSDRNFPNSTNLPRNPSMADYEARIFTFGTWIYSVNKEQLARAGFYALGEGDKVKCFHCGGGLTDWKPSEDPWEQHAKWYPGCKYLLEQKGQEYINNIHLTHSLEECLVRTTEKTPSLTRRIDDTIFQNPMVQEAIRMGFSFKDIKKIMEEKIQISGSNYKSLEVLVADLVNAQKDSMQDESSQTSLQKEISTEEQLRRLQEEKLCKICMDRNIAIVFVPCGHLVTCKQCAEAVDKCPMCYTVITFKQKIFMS
Structure (SMILES),z-score [1],z-score [2],z-score [3],z-score [4],z-score [5],z-score [6],z-score [7],z-score [8],z-score [9],z-score [10],z-score [11],z-score [12],z-score [13],composite z-score [14],z-score [15],z-score [16],z-score [17],z-score [18],z-score [19],composite z-score [20]
O=C1OCCC=C[C@H]2OC34C=CCN(CCN5CCOCC5)C(=O)[C@H]3N(CCCCCCO)C(=O)[C@@H]4C12 (stereo not given in full),0.758,-3.63,0.821,1.32,0.477,1.07,-0.347 (inactive),0.0953,0.341,0.459 (inactive),0.24,0.039 (inactive),-0.0328 (inactive),0.369 (inactive),-0.373 (inactive),0.626 (inactive),1.14 (inactive),1.43 (inactive),0.22,0.464
O=C1OCCC/C=C\[C@H]2OC34C=CCN(Cc5ccccc5)C(=O)[C@H]3N(CCCCCCO)C(=O)[C@@H]4C12 (stereo not given in full),2.3,0.0451,0.685,1.85,1.05,1.54,0.948 (inactive),0.44,-1.11,1.28 (inactive),0.493,-0.908 (inactive),-0.549 (inactive),-0.0805 (inactive),-0.497 (inactive),0.692 (inactive),1.23 (inactive),1.58 (inactive),0.809,-0.15
CN(C)C(=O)[C@@]1(Cc2ccccc2)N=C(c2ccc(OCCCO)cc2)O[C@H]1c1ccccc1N=[N+]=[N-],-1.45,1.22,-1.84,-2.53,-3.91,1.48,1.17 (inactive),-0.981,-2.53,-1.63 (inactive),-0.697,-1.27 (inactive),-3.56 (inactive),0.2 (inactive),0.0533 (inactive),-0.0844 (inactive),0.754 (inactive),0.579 (inactive),-5.06,0.15
[N-]=[N+]=Nc1ccccc1[C@H]1OC(c2ccc(OCCCO)cc2)=N[C@@]1(Cc1ccccc1)C(=O)O,1.98,0.276,0.73,-0.0876,-0.532,-0.107,0.222 (inactive),-0.0546,-1.2,-0.724 (inactive),0.615,-0.967 (inactive),-0.149 (inactive),1.12 (inactive),0.631 (inactive),0.222 (inactive),0.451 (inactive),0.534 (inactive),-0.434,0.0735
